Inconclusive results are not listed. The source made the active and inactive calls. Unless noted, calls follow the shape of the dose curve; as a rule, active = well fitted curve in the direction sought with a large enough effect in the repeat runs; inconclusive = weak or mixed curves; inactive = no such curve, though single readings can be large; an effect the other way counts as inactive or inconclusive.
Assays:
[1] = target: Peroxisome proliferator-activated receptor delta (Homo sapiens) (UniProt Q03181); test: qHTS assay to identify small molecule agonists of the peroxisome proliferator-activated receptor delta (PPARd) signaling pathway (AID 743212; calls by dose curve)
Sequence of Peroxisome proliferator-activated receptor delta (Homo sapiens) (Q03181 whole entry, looked up): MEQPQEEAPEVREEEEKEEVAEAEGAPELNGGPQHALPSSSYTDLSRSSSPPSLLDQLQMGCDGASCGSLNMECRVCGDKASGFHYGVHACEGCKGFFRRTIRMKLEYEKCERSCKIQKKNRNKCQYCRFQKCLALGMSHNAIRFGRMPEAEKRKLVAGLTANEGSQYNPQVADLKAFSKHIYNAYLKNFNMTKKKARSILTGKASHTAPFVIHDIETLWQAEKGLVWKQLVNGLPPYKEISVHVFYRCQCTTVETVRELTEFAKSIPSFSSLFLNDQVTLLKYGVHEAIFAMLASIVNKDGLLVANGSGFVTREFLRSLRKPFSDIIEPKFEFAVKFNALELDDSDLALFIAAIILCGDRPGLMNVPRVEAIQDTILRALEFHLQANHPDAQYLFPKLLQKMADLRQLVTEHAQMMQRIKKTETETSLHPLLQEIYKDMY
How it was run: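 Cells expressing a UAS-driven beta-lactamase reporter (PPARd-bla HEK293H) were given test compounds after a 5 h settle and kept at 37 C. Reporter activity was then measured as FRET fluorescence using LiveBLAzer B/G substrate.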

[2] = qHTS assay to identify small molecule antagonists of the peroxisome proliferator-activated receptor delta (PPARd) signaling pathway - cell viability counter screen (AID 743213); also: nearly all actives have a fitted effect of over 50% in size
How it was run: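 Viability counter-screen, qHTS format: PPARd-bla HEK293H, L165041 300 nM final, 17 h compound exposure at 37 C, CellTiter-Glo luminescence after 30 min RT.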

[3] = target: Peroxisome proliferator-activated receptor delta (Homo sapiens) (UniProt Q03181); test: qHTS assay to identify small molecule antagonists of the peroxisome proliferator-activated receptor delta (PPARd) signaling pathway (AID 743215; active = well fitted inhibition curve with a large enough effect in the signal ratio in the repeat runs, not every such curve was filed as active; the % refers to the signal ratio;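 also: cells stimulated with agonist L165041 at 300 nM final during compound exposure; series mostly up to about 62 µM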)
How it was run: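 Fluorescence from cleaved LiveBLAzer B/G FRET substrate (2 h, room temperature) reports PPARd-driven beta-lactamase in HEK293H UAS-bla cells. Cells had been treated 17 h at 37 C with compound plus 300 nM final L165041.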

[4] = qHTS assay to identify small molecule agonists of the farnesoid-X-receptor (FXR) signaling pathway - cell viability counter screen (AID 743218); also: nearly all actives have a fitted effect of over 45% in size
How it was run: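 Readout: CellTiter-Glo luminescence, 30 min RT, multiplexed after the FXR-bla FRET reading. HEK 293T FXR-UAS-bla cells received compound 5 h post-plating and were incubated 16 h at 37 C.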

[5] = qHTS assay to identify small molecule antagonists of the farnesoid-X-receptor (FXR) signaling pathway - cell viability counter screen (AID 743221; active = well fitted cell-killing curve with a large enough effect in the repeat runs, not every such curve was filed as active; also: nearly all actives have a fitted effect of over 50% in size)
How it was run: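 Luminescence from CellTiter-Glo measures cytotoxicity in GeneBLAzer FXR-UAS-bla HEK 293T cells. Cells were exposed to compounds with 50 uM chenodeoxycholic acid (final) for 16 h at 37 C, in wells also used for the reporter readout.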

[6] = qHTS assay to identify small molecule agonists of the vitamin D receptor (VDR) signaling pathway - cell viability counter screen (AID 743224); also: series mostly up to about 63 µM; nearly all actives have a fitted effect of over 50% in size
How it was run: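 In parallel with the bla FRET readout, cytotoxicity toward VDR-bla cells after 16 h compound exposure was assessed by CellTiter-Glo, with luminescence recorded after a 30 min room-temperature incubation.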

[7] = target: Bile acid receptor (Homo sapiens) (UniProt Q96RI1); test: qHTS assay to identify small molecule antagonists of the farnesoid-X-receptor (FXR) signaling pathway (AID 743217; active = well fitted inhibition curve with a large enough effect in the signal ratio in the repeat runs, not every such curve was filed as active; the % refers to the signal ratio)
Sequence of Bile acid receptor (Homo sapiens) (Q96RI1 whole entry, looked up): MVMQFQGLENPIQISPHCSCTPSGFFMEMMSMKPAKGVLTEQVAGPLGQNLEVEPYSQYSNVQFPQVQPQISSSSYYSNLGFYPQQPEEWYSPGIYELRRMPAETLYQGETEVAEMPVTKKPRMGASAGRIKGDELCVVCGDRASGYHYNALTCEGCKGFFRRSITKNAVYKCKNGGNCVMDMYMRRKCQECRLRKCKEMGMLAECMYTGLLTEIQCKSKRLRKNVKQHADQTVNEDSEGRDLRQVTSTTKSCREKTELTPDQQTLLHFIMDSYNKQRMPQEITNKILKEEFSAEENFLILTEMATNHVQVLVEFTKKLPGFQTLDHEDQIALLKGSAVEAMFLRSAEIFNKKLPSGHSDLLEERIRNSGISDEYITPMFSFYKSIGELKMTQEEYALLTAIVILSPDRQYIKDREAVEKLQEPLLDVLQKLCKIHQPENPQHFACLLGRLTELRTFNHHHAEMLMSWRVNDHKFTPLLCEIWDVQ
How it was run: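 FRET fluorescence after 2 h room-temperature LiveBLAzer loading gives the readout. Prior step: FXR-bla HEK 293T cells, seeded and incubated 5 h, received test compounds plus 50 uM final CDCA for 16 h at 37 °C.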

[8] = target: Bile acid receptor (Homo sapiens) (UniProt Q96RI1); test: qHTS assay to identify small molecule agonists of the farnesoid-X-receptor (FXR) signaling pathway (AID 743220; active = well fitted activation curve with a large enough effect in the signal ratio in the repeat runs, not every such curve was filed as active; the % refers to the signal ratio)
How it was run: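 FXR-UAS-bla HEK 293T cells carrying a UAS-driven beta-lactamase reporter were plated for 5 h at 37C/5% CO2, then exposed to DMSO-dissolved Tox21 10K compounds for 16 h at 37C. A LiveBLAzer B/G FRET substrate was loaded for 2 h at room temperature before fluorescence reading.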

[9] = target: Vitamin D3 receptor (Homo sapiens) (UniProt P11473); test: qHTS assay to identify small molecule agonists of the vitamin D receptor (VDR) signaling pathway (AID 743222; calls by dose curve)
Sequence of Vitamin D3 receptor (Homo sapiens) (P11473 whole entry, looked up): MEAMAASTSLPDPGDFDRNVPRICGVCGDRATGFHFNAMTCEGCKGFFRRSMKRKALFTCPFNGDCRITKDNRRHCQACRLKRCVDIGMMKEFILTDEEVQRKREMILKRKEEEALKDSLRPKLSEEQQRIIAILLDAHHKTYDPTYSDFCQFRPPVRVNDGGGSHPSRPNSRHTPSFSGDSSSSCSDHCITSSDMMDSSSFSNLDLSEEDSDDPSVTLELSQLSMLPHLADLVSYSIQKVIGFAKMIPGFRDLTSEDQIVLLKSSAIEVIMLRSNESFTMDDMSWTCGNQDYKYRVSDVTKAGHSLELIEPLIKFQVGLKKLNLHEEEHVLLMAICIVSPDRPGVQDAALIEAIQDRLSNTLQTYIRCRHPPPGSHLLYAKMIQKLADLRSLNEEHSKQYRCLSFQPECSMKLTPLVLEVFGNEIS
How it was run: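 Following 4 h attachment at 37C, VDR-bla cells (2,000 per well) received DMSO-dissolved compounds or controls. After 16 h incubation, LiveBLAzer B/G FRET substrate was added and fluorescence read 2 h later at room temperature.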

[10] = target: Vitamin D3 receptor (Homo sapiens) (UniProt P11473); test: qHTS assay to identify small molecule antagonists of the vitamin D receptor (VDR) signaling pathway (AID 743223; active = well fitted inhibition curve with a large enough effect in the signal ratio in the repeat runs, not every such curve was filed as active; the % refers to the signal ratio)
How it was run: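 Antagonist mode uses 1alpha,25-dihydroxyvitamin D3 at 3 nM final as stimulus. VDR-bla cells receive compounds in DMSO, incubate 16 h at 37C, then a beta-lactamase FRET substrate for 2 h at room temperature before fluorescence measurement.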
% is scaled to controls: 0 for no effect and ±100 for the full control effect.

CC(O)C(CO)C(C)O (centres undefined)
inactive: outcome [1] | outcome [2] | outcome [3] | outcome [4] | outcome [5] | outcome [6]

CC(C)CC(O)Cc1ccccc1 (centres undefined)
inactive: outcome [1] | outcome [2] | outcome [3] | outcome [4] | outcome [5] | outcome [6]

O=S(=O)(O)CC(O)CCl (centres undefined)
inactive: outcome [1] | outcome [2] | outcome [7] | outcome [4] | outcome [8] | outcome [5] | outcome [9] | outcome [10] | outcome [6]

N#Cc1ccccc1C#N
inactive: outcome [1] | outcome [2] | outcome [3] | outcome [4] | outcome [5] | outcome [10] | outcome [6]

CC(=O)c1c(C)cc(C(C)(C)C)cc1C
inactive: outcome [1] | outcome [2] | outcome [3] | outcome [4] | outcome [5] | outcome [10] | outcome [6]

CC1=C(O)C(=O)CO1
inactive: outcome [1] | outcome [2] | outcome [3] | outcome [4] | outcome [5] | outcome [10] | outcome [6]

CC(=O)OC/C=C(/C)CCC=C(C)C
inactive: outcome [1] | outcome [2] | outcome [3] | outcome [4] | outcome [5] | outcome [6]

CC(C)(C)c1ccc(N)cc1
inactive: outcome [1] | outcome [2] | outcome [3] | outcome [5] | outcome [9] | outcome [6]

C=CCCCCCCCCCCCCCC
inactive: outcome [1] | outcome [2] | outcome [3] | outcome [4] | outcome [5] | outcome [10] | outcome [6]

CC(C)(C)NCC(O)COc1cccc2c1CCC(=O)N2 (centres undefined)
inactive: outcome [1] | outcome [2] | outcome [3] | outcome [4] | outcome [5] | outcome [6]

N=C(N)N1CCc2ccccc2C1
inactive: activation [1] 2.47% [at 5.95 µM] | viability change, negative = cytotoxic [2] -9.71% [at 6.26 µM] | ratio activity, negative = inhibition [3] -18.7% [at 6.26 µM] | viability change, negative = cytotoxic [4] 5.62% [at 5.95 µM] | activity change, negative = cytotoxicity [5] -6.73% [at 5.95 µM] | activation [9] 4.08% [at 6.01 µM] | activity change, negative = cytotoxicity [6] -1.18% [at 5.95 µM]

O=c1[nH]c(=O)c2cn[nH]c2[nH]1
inactive: outcome [1] | outcome [2] | outcome [3] | outcome [4] | outcome [10] | outcome [6]

CC(=O)c1ccc2ccc3ccccc3c2c1
inactive: outcome [1] | outcome [2] | outcome [7] | outcome [4] | outcome [8] | outcome [5] | outcome [9] | outcome [10] | outcome [6]

CC1(C)S[C@@H]2[C@H](NC(=O)Cc3ccccc3)C(=O)N2[C@H]1C(=O)O (tested in a mixture with another compound)
inactive: outcome [1] | outcome [2] | outcome [3] | outcome [4] | outcome [5] | outcome [6]

CC(C)(O)CCCC1=CCC(C=O)CC1 (centres undefined)
inactive: outcome [1] | outcome [2] | outcome [3] | outcome [4] | outcome [5] | outcome [10] | outcome [6]

COC(=O)c1ccccc1Cl
inactive: outcome [1] | outcome [2] | outcome [3] | outcome [4] | outcome [5] | outcome [6]

CC(=O)Nc1ccc(S(=O)(=O)Nc2cc(C)on2)cc1
inactive: outcome [1] | outcome [2] | outcome [7] | outcome [4] | outcome [8] | outcome [5] | outcome [9] | outcome [10] | outcome [6]

Clc1ccc2c(c1)Nc1ccccc1S2
inactive: outcome [1] | outcome [3] | outcome [4] | outcome [5] | outcome [10] | outcome [6]

C[Si](C)(C)O[Si](O)(O)O
inactive: outcome [1] | outcome [2] | outcome [7] | outcome [4] | outcome [8] | outcome [5] | outcome [10]

CCCCCCCCCCCCCC(=O)OCC
inactive: outcome [1] | outcome [2] | outcome [5] | outcome [9] | outcome [10] | outcome [6]

CC(=O)Oc1ccc(C(C)=O)cc1
inactive: outcome [1] | outcome [3] | outcome [7] | outcome [8] | outcome [5] | outcome [9] | outcome [6]

NS(=O)(=O)c1cc2c(cc1C(F)(F)F)NCNS2(=O)=O
inactive: outcome [1] | outcome [3] | outcome [7] | outcome [5] | outcome [10] | outcome [6]

COC(C)(C)CC(C)=O
inactive: outcome [1] | outcome [3] | outcome [7] | outcome [4] | outcome [8] | outcome [5] | outcome [9] | outcome [6]

C=CCON/C(CCC)=C1\C(=O)CC(C)(C)C(C(=O)OC)=C1O
inactive: outcome [1] | outcome [3] | outcome [7] | outcome [4] | outcome [5] | outcome [9] | outcome [10] | outcome [6]

C=CC(=O)OCC[N+](C)(C)C
inactive: outcome [1] | outcome [3] | outcome [7] | outcome [4] | outcome [8] | outcome [5] | outcome [10] | outcome [6]

CCO[Si](CC(C)C)(OCC)OCC
inactive: outcome [1] | outcome [3] | outcome [7] | outcome [4] | outcome [8] | outcome [5] | outcome [9] | outcome [10]

N#Cc1cc(NC(=O)C(=O)O)c(Cl)c(NC(=O)C(=O)O)c1
inactive: outcome [1] | outcome [3] | outcome [4] | outcome [5] | outcome [10] | outcome [6]

C/C(Cl)=C/CCl
inactive: outcome [1] | outcome [3] | outcome [7] | outcome [4] | outcome [8] | outcome [5] | outcome [6]

O=C(OOC(=O)c1ccccc1)c1ccccc1
inactive: outcome [1] | outcome [3] | outcome [4] | outcome [5]

C[n+]1ccccc1/C=N/O
inactive: outcome [1] | outcome [3] | outcome [4] | outcome [5] | outcome [9] | outcome [10] | outcome [6]

CC(C)C[P+](C)(CC(C)C)CC(C)C
inactive: outcome [1] | outcome [3] | outcome [7] | outcome [4] | outcome [8] | outcome [5] | outcome [9] | outcome [10] | outcome [6]
